The results in this text go back to PubChem BioAssay (EPA / NIEHS).

The structures appear in SMILES notation. Inconclusive results are not listed. Active and inactive are the calls of the source. Rule for the calls, unless noted: active = hit-call score of the fitted dose curve at least 0.9, where 1 is the maximum; inactive = score below 0.9.

System in one assay: not listed separately
The assay is described as follows: IUF_NPC2-5_cell_number_120hr: Cell Number Assessment at 120 hours in the Leibniz Research Institute for Environmental Medicine (IUF) Neural Progenitor Cell Migration and Differentiation Assay (NPC2-5) (AID 2284308).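 Note: count of Hoechst-stained nuclei in migration zone around plated human neural progenitor spheres.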
Conditions: not given
In outline:
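Primary human fetal neural progenitor spheres (GW 16-19, 0.3 mm) plated on poly-D-lysine/laminin in N2 differentiation medium, exposed from day 0 for 120 h with half-medium refresh at day 3; Hoechst-positive nuclei counted in migration area versus DMSO control.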
With `CC(=O)OC/N=[N+](\C)[O-]`, the compound was called inactive.

Take `CCCCOCCOP(=O)(O)OCCOCCCC`: the outcome was inactive.

For the compound `CC(C)O`, the outcome was inactive.

Consider `F`, for which the outcome was inactive.

Turning to `CC(=O)N[C@@H](CC(=O)O)C(=O)O`, the compound was classed as inactive.

On to `CCCCCC=C(C)C(CC)CCO` (stereo unspecified), for which the call was inactive.

On to `BrC1CC(Br)CC(Br)CC(Br)CC(Br)CC(Br)C1` (stereo unspecified), for which the result was inactive.

As to `C[C@@H]1CC[C@@H](C(C)(C)O)[C@H](O)C1`, the outcome was inactive.

With `CC(C)c1nn(C(=O)NC(C)(C)C)c(=O)n1N`, the compound was classed as inactive.

As to `CCc1ccccc1`, the outcome was inactive.

Usually AC50 stands for the midpoint of the concentration-response curve, whichever way the signal moves. On to `CN(C)CCCn1cc(C2=C(c3c[nH]c4ccccc34)C(=O)NC2=O)c2ccccc21`, for which the AC50 was 2.31 µM (active).

On to `CCCCCC(C)(CC)C(=O)NC` (stereo unspecified), for which the call was inactive.

With `Cc1[nH]n(C)c(=O)c1C(=O)c1ccc(C(F)(F)F)cc1S(C)(=O)=O`, the result was inactive.

As to `CC(CNC(=S)[S-])NC(=S)[S-].[Zn+2]` (stereo unspecified), the AC50 was 50 µM (active).

For the compound `C[C@@H]1CCO[C@H]2Cn3cc(C(=O)NCc4ccc(F)cc4F)c(=O)c(O)c3C(=O)N12`, the compound was called inactive.

System in a further assay: not listed separately
The assay is described as follows: IUF_NPC2-5_viability_120hr: Viability Assessment at 120 hours in the Leibniz Research Institute for Environmental Medicine (IUF) Neural Progenitor Cell Migration and Differentiation Assay (NPC2-5) (AID 2284312).
Conditions: not given
In outline:
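Human fetal neural progenitor spheres (0.3 mm) plated on poly-D-lysine/laminin in N2 differentiation medium, exposed 120 h with half-medium refresh at day 3. Viability by alamar blue resazurin fluorescence; 7 concentrations, DMSO max 0.1%.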
Turning to `CC(=O)OC/N=[N+](\C)[O-]`, the call was inactive.

On to `CCCCOCCOP(=O)(O)OCCOCCCC`, for which the call was inactive.

Regarding `CC(C)O`, the compound was called inactive.

Regarding `F`, the compound was classed as inactive.

On to `CC(=O)N[C@@H](CC(=O)O)C(=O)O`, for which the outcome was inactive.

`CCCCCC=C(C)C(CC)CCO` (stereo unspecified): the result was inactive.

`BrC1CC(Br)CC(Br)CC(Br)CC(Br)CC(Br)C1` (stereo unspecified): the call was inactive.

Take `C[C@@H]1CC[C@@H](C(C)(C)O)[C@H](O)C1`: the compound was called inactive.

As for `CC(C)c1nn(C(=O)NC(C)(C)C)c(=O)n1N`, the outcome was inactive.

As for `CCc1ccccc1`, the compound was called inactive.

Consider `CN(C)CCCn1cc(C2=C(c3c[nH]c4ccccc34)C(=O)NC2=O)c2ccccc21`, for which the AC50 is 6.01 µM (active).

Regarding `CCCCCC(C)(CC)C(=O)NC` (stereo unspecified), the result was inactive.

For `Cc1[nH]n(C)c(=O)c1C(=O)c1ccc(C(F)(F)F)cc1S(C)(=O)=O`, the result was inactive.

On to `CC(CNC(=S)[S-])NC(=S)[S-].[Zn+2]` (stereo unspecified), for which the call was inactive.

As to `C[C@@H]1CCO[C@H]2Cn3cc(C(=O)NCc4ccc(F)cc4F)c(=O)c(O)c3C(=O)N12`, the result was inactive.

System in the next assay: not listed separately
Description: CCTE_Mundy_HCI_iCellGluta_NOG_NeuriteLength: CCTE's Neurite Outgrowth Assay in iCellGluta cells for Neurite Length, Mundy Lab (AID 2284318; active = hit-call score of the fitted dose curve at least 0.9, where 1 is the maximum).
Conditions: not given
Summed up:
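Automated high-content imaging of betaIII-tubulin (Alexa Fluor-488) and Hoechst-stained cells gave neurite length, normalized to the DMSO baseline.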
As to `CC(C)O`, the outcome was inactive.

As for `CC(=O)N[C@@H](CC(=O)O)C(=O)O`, the outcome was inactive.

Take `CCCCCC=C(C)C(CC)CCO` (stereo unspecified): the result was inactive.

For the compound `BrC1CC(Br)CC(Br)CC(Br)CC(Br)CC(Br)C1` (stereo unspecified), the AC50 was 3.77 µM (active).

As for `C[C@@H]1CC[C@@H](C(C)(C)O)[C@H](O)C1`, the result was inactive.

Regarding `CC(C)c1nn(C(=O)NC(C)(C)C)c(=O)n1N`, the compound was called inactive.

Regarding `CCCCCC(C)(CC)C(=O)NC` (stereo unspecified), the compound was classed as inactive.

In the case of `Cc1[nH]n(C)c(=O)c1C(=O)c1ccc(C(F)(F)F)cc1S(C)(=O)=O`, the outcome was inactive.

As to `CC(CNC(=S)[S-])NC(=S)[S-].[Zn+2]` (stereo unspecified), the concentration at half-maximal activity (AC50) was 13 µM (active).

As for `C[C@@H]1CCO[C@H]2Cn3cc(C(=O)NCc4ccc(F)cc4F)c(=O)c(O)c3C(=O)N12`, the compound was called inactive.

The next assay deals with Brachyury (BRA) Protein Expression, Deisenroth Lab, TBXT (gene 6862). The assay is described as follows: CCTE_Deisenroth_DEVTOX-GLR_legacy_Bra: (Legacy) CCTE's DevTox GLR-Endo Assay Evaluation of Brachyury (BRA) Protein Expression, Deisenroth Lab (AID 2284329).
Conditions: not given
Summed up:
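Readout: percent Bra+ cells by high-content fluorescence imaging, Bra+ meaning mean intensity 5x BMAD over pluripotent control median. RUES2-GLR cells dosed twice over 48 h differentiation; DMSO-control median subtracted before concentration-response fitting.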
With `c1cc(-c2cnn3cc(-c4ccc(OCCN5CCCCC5)cc4)cnc23)ccn1`, the AC50 was 20 µM (active).

`COc1ccc2[nH]c([S@@](=O)Cc3ncc(C)c(OC)c3C)nc2c1`: the AC50 is 67.9 µM (active).

Consider `Oc1cc(O)c2c(c1)O[C@H](c1ccc(O)c(O)c1)[C@@H](O)C2`, for which the outcome was inactive.

As for `Nc1cccc2c1C(=O)N(C1CCC(=O)NC1=O)C2=O` (stereo unspecified), the call was inactive.

Take `NC(=O)c1ccc(-c2nc(-c3ccc4c(c3)OCO4)c(-c3ccccn3)[nH]2)cc1`: the result was inactive.

System in a further assay: not listed separately
Description: CCTE_Deisenroth_DEVTOX-GLR_legacy_CellCount: (Legacy) Viability Assessment in CCTE's DevTox GLR-Endo Assay, Deisenroth Lab (AID 2284331). The conditions noted are these: actives raise or lower the signal. Summed up:
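Viability is taken from imaged nuclei counts in fixed RUES2-GLR cultures after 48 h of differentiation under two 24 h-spaced chemical exposures, 10 concentrations from 1 nM to 200 uM, gain or loss versus DMSO baseline.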
Consider `c1cc(-c2cnn3cc(-c4ccc(OCCN5CCCCC5)cc4)cnc23)ccn1`, for which the half-maximal activity concentration (AC50) was 20 µM (active).

Consider `COc1ccc2[nH]c([S@@](=O)Cc3ncc(C)c(OC)c3C)nc2c1`, for which the AC50 was 48.1 µM (active).

In the case of `Oc1cc(O)c2c(c1)O[C@H](c1ccc(O)c(O)c1)[C@@H](O)C2`, the AC50 is 167 µM (active).

Regarding `Nc1cccc2c1C(=O)N(C1CCC(=O)NC1=O)C2=O` (stereo unspecified), the AC50 is 0.272 µM (active).

As for `NC(=O)c1ccc(-c2nc(-c3ccc4c(c3)OCO4)c(-c3ccccn3)[nH]2)cc1`, the outcome was inactive.

System in the next assay: not listed separately
The assay is described as follows: IUF_NPC1_cytotoxicity_72hr: Cytotoxicity Assessment at 72 hours in the Leibniz Research Institute for Environmental Medicine (IUF) Neural Progenitor Cell Proliferation Assay (NPC1) (AID 2284332; active = hit-call score of the fitted dose curve at least 0.9, where 1 is the maximum;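 note: rising LDH signal means more cytotoxicity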).
Conditions: not given
Summed up: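 Readout is fluorescence from LDH-dependent resazurin conversion, sampled from culture medium after compound contact lasting 72 h. Each well holds one 0.25-0.35 mm human progenitor sphere kept at 37C, 5% CO2 with EGF and FGF.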
Turning to `CCCCOCCOP(=O)(O)OCCOCCCC`, the compound was classed as inactive.

Regarding `CC(C)O`, the result was inactive.

`CC(=O)N[C@@H](CC(=O)O)C(=O)O`: the compound was called inactive.

In the case of `CCCCCC=C(C)C(CC)CCO` (stereo unspecified), the result was inactive.

`BrC1CC(Br)CC(Br)CC(Br)CC(Br)CC(Br)C1` (stereo unspecified): the compound was classed as inactive.

As for `C[C@@H]1CC[C@@H](C(C)(C)O)[C@H](O)C1`, the compound was classed as inactive.

For `CC(C)c1nn(C(=O)NC(C)(C)C)c(=O)n1N`, the outcome was inactive.

With `CN(C)CCCn1cc(C2=C(c3c[nH]c4ccccc34)C(=O)NC2=O)c2ccccc21`, the compound was classed as inactive.

As to `CCCCCC(C)(CC)C(=O)NC` (stereo unspecified), the call was inactive.

Take `Cc1[nH]n(C)c(=O)c1C(=O)c1ccc(C(F)(F)F)cc1S(C)(=O)=O`: the result was inactive.

For `CC(CNC(=S)[S-])NC(=S)[S-].[Zn+2]` (stereo unspecified), the compound was classed as inactive.

Regarding `C[C@@H]1CCO[C@H]2Cn3cc(C(=O)NCc4ccc(F)cc4F)c(=O)c(O)c3C(=O)N12`, the compound was called inactive.

Another assay relates to SRY-box transcription factor 17 (SOX17) Protein Expression, Deisenroth Lab, SOX17 (gene 64321). Description: CCTE_Deisenroth_DEVTOX-GLR_legacy_Sox17: (Legacy) CCTE's DevTox GLR-Endo Assay Evaluation of SRY-box transcription factor 17 (SOX17) Protein Expression, Deisenroth Lab (AID 2284341). The conditions noted are these: actives raise or lower the signal. In outline:
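Endoderm-differentiation readout in RUES2-GLR human pluripotent cells at 48 h, concentrations spanning 1 nM - 200 uM. Sox17-positive cells divided by total cell count; gain or loss relative to DMSO solvent control, n=4 experimental replicates.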
`c1cc(-c2cnn3cc(-c4ccc(OCCN5CCCCC5)cc4)cnc23)ccn1`: the AC50 is 24.6 µM (active).

For `Oc1cc(O)c2c(c1)O[C@H](c1ccc(O)c(O)c1)[C@@H](O)C2`, the AC50 is 144 µM (active).

Turning to `Nc1cccc2c1C(=O)N(C1CCC(=O)NC1=O)C2=O` (stereo unspecified), the AC50 was 0.067 µM (active).

As for `NC(=O)c1ccc(-c2nc(-c3ccc4c(c3)OCO4)c(-c3ccccn3)[nH]2)cc1`, the compound was classed as inactive.
